A selection: hits, their analogues and other compounds. The true share with any hit is near 3.1%.
p53ts 32C tox – p53ts cell cytotoxicity, permissive temperature; Potency, µM (series often up to 46.1 µM), without a hit: at the highest dose activity change, negative = cytotoxicity, usual class: cytotoxic; H1299-p53A138V at 32C, ATP luminescence viability, 24 h; 0.93% of 130,000 active; AID 924;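 further: 0% = DMSO and -100% = full killing by reference compound; nearly all actives have a fitted effect of over 55% in size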
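Viability by ATPlite luminescence after 24 h compound treatment (up to 46 uM) at the permissive 32C. Cells are H1299 carrying p53 A138V. Scale runs from DMSO basal to 100 uM tamoxifen as full kill; AC50 from Hill fits.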
HEK293 cAMP cs – counter-screen for TSHR agonists: cAMP increase in parental HEK293; 2.5% of 73,000 active; parental HEK293 CNG cAMP sensor, membrane potential fluorescence; Potency, µM (titrated, usually from 57.1 µM), without a hit: at the top dose activation, actives largely listed as activators; further: % of control where 0% means no effect; nearly all actives have a fitted effect of over 55% in size
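Counterscreen for endogenous-receptor signalling: CNG-channel HEK 293 cells report cAMP rise by membrane depolarization. After 60 min dye equilibration with 100 uM RO 20-1724, compounds incubated 30 min before bottom-read fluorescence at 590 nm.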
Peg3 imprint – induces erasure of genomic imprints in mouse ES cells. mouse ES Peg3-LacZ reporter, beta-gal luminescence, 40 h. 0.02% of 110,000 active. Potency, µM (titrated, usually from 60.7 µM), inactives show at the top dose activity change, positive = activation, actives largely listed as activators
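Imprint erasure is scored as LacZ activity from the silenced maternal Peg3 allele in feeder-free female ES cells cultured 40 h with LIF. Luminescence is normalized to in-plate negative controls and fitted to the Hill equation.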
p53ts 39C kill – p53ts cell cytotoxicity, nonpermissive temperature; H1299-p53A138V viability at 39C, ATP luminescence, 24 h; Potency, µM (top dose mostly 46.1 µM), inactives show top-dose activity change, negative = cell killing, actives largely listed as cytotoxic; 1.5% of 130,000 active; further: on the % scale 0 is the no-effect control and ±100 the full control effect; nearly all actives have a fitted effect of over 55% in size
TSHR ag – activates the human thyroid stimulating hormone receptor; P16473; HEK293-CNG-TSHR cells (CNG channel as cAMP sensor), membrane potential dye, cAMP; Potency, µM (highest dose often 57.1 µM), for inactives: at the highest dose activation, most hits filed as activators; 0.48% of 73,000 active; AID 926; active means well fitted activation curve with a large enough effect in the main read-out, with a control signal flat, not every such curve was filed as active; inconclusive means small, poorly fitted or top-dose-only effect, or a change in a side signal; inactive means no such curve, though single readings can be large or run the other way; % of control where 0% means no effect;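 further: the control signal comes from parental cells without the receptor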
Target sequence (P16473 whole entry, looked up): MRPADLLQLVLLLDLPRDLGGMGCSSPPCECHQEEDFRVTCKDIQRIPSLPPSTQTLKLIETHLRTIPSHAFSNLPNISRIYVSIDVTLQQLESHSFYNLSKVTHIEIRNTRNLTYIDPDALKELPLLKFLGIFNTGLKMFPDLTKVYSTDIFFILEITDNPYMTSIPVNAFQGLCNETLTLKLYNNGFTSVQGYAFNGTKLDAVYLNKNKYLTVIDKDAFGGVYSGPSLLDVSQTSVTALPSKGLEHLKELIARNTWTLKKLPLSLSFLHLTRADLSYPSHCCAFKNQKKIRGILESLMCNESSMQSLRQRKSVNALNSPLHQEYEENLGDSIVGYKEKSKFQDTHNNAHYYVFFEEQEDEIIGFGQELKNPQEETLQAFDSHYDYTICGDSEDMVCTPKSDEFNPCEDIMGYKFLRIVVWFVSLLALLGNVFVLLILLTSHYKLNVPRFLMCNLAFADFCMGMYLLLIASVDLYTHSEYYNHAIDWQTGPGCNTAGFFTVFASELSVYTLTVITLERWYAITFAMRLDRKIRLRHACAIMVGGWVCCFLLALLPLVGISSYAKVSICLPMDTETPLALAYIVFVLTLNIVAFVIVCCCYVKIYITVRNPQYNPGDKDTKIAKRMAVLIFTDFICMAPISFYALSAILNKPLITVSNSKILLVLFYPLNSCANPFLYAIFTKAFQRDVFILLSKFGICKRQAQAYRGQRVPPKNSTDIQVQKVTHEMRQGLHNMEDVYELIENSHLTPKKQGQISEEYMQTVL
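HEK 293 cells stably expressing TSHR and a cAMP-gated CNG channel; parental CNG-only cells as counterscreen. Cells preloaded 60 min with membrane potential dye plus 100 uM RO 20-1724, then compound 30 min; fluorescence read at 590 nm.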
IkB signaling – IkB pathway inhibition in ABC-DLBCL cells; Potency, µM (highest dose often 57.1 µM), for the others: at the highest dose IkBa stabilization activation; ABC-DLBCL IkBa-CBG/CBR dual luciferase ratio, 4 h; response scale: scaled: untreated 0%, proteasome inhibitor 100%; 0.04% of 110,000 active; AID 445; active means well fitted curve in the direction sought with a large enough effect in the signal ratio, not every such curve was filed as active; inconclusive means small, poorly fitted or top-dose-only effect, or a change in a side signal; the % refers to the signal ratio;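 further: the direction sought is a rising ratio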
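In this assay, an IκBα–CBG68 fusion accumulates when IKK-driven degradation is blocked; native CBR normalizes for cell number. OCI-Ly3 cells were treated 4 h with compound and doxycycline, then green and red light read after Chroma-Glo addition.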
Numbers without * were called inactive; ? = inconclusive; / = no result given; [ ] = another dose, or the depositor's remark. Unless noted, the call rests on the fitted dose curve; in most records, active means well fitted curve in the direction sought with a large enough effect; inconclusive means small, poorly fitted or top-dose-only effect, or another doubt; inactive means no such curve, though single readings can be large; an effect the other way counts as inactive or inconclusive. Potency means the concentration at half of the fitted maximal effect.

SMILES | p53ts 32C tox | HEK293 cAMP cs | Peg3 imprint | p53ts 39C kill | TSHR ag | IkB signaling
CC(Cc1ccccc1)C(=O)NCCc1c[nH]c2ccccc12 (stereo not drawn) | 3% | 13µM* | 0% | -1% | ? | /
Cc1ccc(N(CC(C)C)S(=O)(=O)c2nnc(NC(=O)c3ccco3)s2)cc1 | 4% | / | -4%[10.9 µM] | -19% | / | 1%
Cc1cc(Cl)ccc1NC(=O)CS(=O)(=O)c1cccc2nsnc12 | 0% | / | -4%[10.9 µM] | -21% | / | 2%
COc1ccc(-c2cc(-c3ccccc3)nc(N3CCCC3)n2)cc1OC | 8% | 11%[11.4 µM] | -13% | -5% | 3.2µM* | 5%
Cc1cc(N2CCN(C)CC2)nc2ccc(NC(=O)Nc3ccc(Cl)cc3)cc12 | -14% | / | -6%[10.9 µM] | -11% | / | -4%
Cc1ccc(Cn2c(CO)cnc2SCC(=O)Nc2ccc(C)c(Cl)c2)cc1 | -2% | / | -11%[10.9 µM] | 13µM* | / | ?
O=C(OCC(=O)N1CCN(C(=O)c2ccco2)CC1)c1ccccc1OCc1ccc(Cl)cc1 | 2% | 25µM* | -16% | -8% | ? | ?
CC(C)NC(=O)[C@@H]1C[C@H]1[C@@H](NC(=O)OCc1ccccc1)c1ccccc1 | 7% | ? | -6% | -3% | ? | /
O=C(NCc1cccc(Cl)c1)c1ccc2c(c1)nc1n2CCOC1 | 1% | / | -11%[10.9 µM] | 15% | / | 1%
CCc1ccc(-c2cn3c(n2)sc2cc(C(=O)NCCc4ccc(OC)cc4OC)ccc23)cc1 | 3% | / | -4%[10.9 µM] | -3% | / | 4%
COc1ccc2nc(NC(=O)c3nc(SC(C)C)ncc3Cl)sc2c1 | 1% | / | -6%[10.9 µM] | -9% | / | 0%
CC(C)NC[C@@H](O)c1ccc(O)c2ncccc12 | -1%[9.22 µM] | 13%[11.4 µM] | -10%[10.9 µM] | 13%[9.22 µM] | -1%[11.4 µM] | 2%[11.4 µM]
Cc1ccc2[nH]c(=O)c(CN(Cc3nnnn3C3CCCC3)C3CCCCC3)cc2c1 | 0% | 24% | 7% | -6% | / | 2%
Cc1cccc(C(=O)Nc2nnc(S(=O)(=O)N3c4ccccc4CC3C)s2)c1 (stereo not drawn) | 0% | / | -9%[10.9 µM] | -8% | / | -3%
Cc1ccc(C)c2[nH]c(=O)c(CN(Cc3nnnn3C3CCCCC3)CC3CCCO3)cc12 (stereo not drawn) | -2% | 25µM* | -7% | -5% | ? | ?
COc1cccc(-c2nc(CS(=O)(=O)CC(=O)Nc3cccc(C)c3C)c(C)o2)c1 | 0% | 25µM* | -21% | -9% | ? | ?
Cc1ccc(C)c(Nc2nn3c(=O)c4ccc(C(=O)NCCC5=CCCCC5)cc4nc3s2)c1 | ? | / | 22%[10.9 µM] | 23% | / | -1%
CCOC(=O)C1=C(c2ccccc2)c2cc(OC)ccc2OC1C(=O)OCC (stereo not drawn) | / | / | -15% | / | / | /
CC1CCN(c2ccc(-c3cccc(NS(=O)(=O)c4ccc(Cl)s4)c3)nn2)CC1 | 6.3µM* | / | -8%[10.9 µM] | 4µM* | / | ?
CN(Cc1ccco1)c1ncnc2ccc(-c3ccccc3Cl)cc12 | -6% | ? | -24% | -16% | ? | -1%[11.4 µM]
Cc1ccc(-c2nc(CS(=O)(=O)CC(=O)N3CC(C)CC(C)C3)c(C)o2)cc1 (stereo not drawn) | 4% | 32µM* | -12% | 2% | ? | 11%
O=C(CC1N=C2c3ccccc3N=C(SCc3cccc(Cl)c3)N2C1=O)NCCc1ccccc1 (stereo not drawn) | 20% | / | -7%[10.9 µM] | -3% | / | -2%
Cn1c(=O)c2c(nc(SCc3ccccc3)n2Cc2ccc(Cl)cc2)n(C)c1=O | 0% | / | / | 2% | / | /
COc1cc2c(cc1OC)CN(C(=O)CC1CC3CCC1C3)CC2 (stereo not drawn) | 10µM* | -3% | -66% | 13µM* | 6% | ?
O=C(NCCCN1CCN(c2cccc(Cl)c2)CC1)c1cnn(-c2ccc(F)cc2)c1-n1cccc1 | ? | / | -10%[10.9 µM] | 2.5µM* | / | 3%
SMILES | p53ts 32C tox | HEK293 cAMP cs | Peg3 imprint | p53ts 39C kill | TSHR ag | IkB signaling
COc1ccccc1-n1nc(C(=O)Nc2ccc3c(c2)OCO3)c2ccccc2c1=O | 4% | 25% | -13% | -16% | 11% | -3%
O=C(Nc1ccc(Cl)cc1C(=O)Nc1ccc(Br)cn1)c1ccco1 | 2% | 20µM* | -18% | 1% | ? | ?
Cc1ccccc1Cc1c(C)nc2c(C(=O)N3CCN(Cc4ccc5c(c4)OCO5)CC3)cnn2c1C | 3% | 20µM* | -6% | 10% | ? | 0%
Cc1nn(-c2ccccc2)c(C)c1C(=O)OCC(=O)c1c(N)n(CC(C)C)c(=O)n(C)c1=O | 5% | 16µM* | -12% | 2% | ? | ?
COc1cccc(-n2nnc3c(=O)n(Cc4ccccc4F)cnc32)c1 | 7% | 25µM* | -14% | -5% | ? | -1%
O=C(CN(CCc1ccccc1)C(=O)CN1C(=O)COc2ccccc21)NCc1ccco1 | 1% | 26% | -3% | 0% | 10% | 0%
CCN1CCN(c2ncc3c(n2)CC(c2cc(OC)c(OC)c(OC)c2)CC3=O)CC1 (stereo not drawn) | -6% | 10µM* | -18% | -12% | ? | 4%
Cc1cc(C)cc(NC(=O)CSc2oc(-c3ccco3)nc2S(=O)(=O)c2ccc(Cl)cc2)c1 | 10µM* | / | -29%[10.9 µM] | 6.3µM* | / | ?
Nc1nc(N)nc(CCCCc2nc(N)nc(N)n2)n1 | / | 8%[11.4 µM] | / | / | -4%[11.4 µM] | 0%[11.4 µM]
Cc1cc(F)ccc1NC(=O)CS(=O)(=O)c1cccc2nsnc12 | 15% | / | -8%[10.9 µM] | 0.04µM* | / | 1%
CNC(=O)c1ccc(NC(=O)c2nsc3ccccc23)cc1 | 7.9µM* | / | -70%[10.9 µM] | 7.9µM* | / | ?
NC(=O)C1CCN(C(=O)COc2ccc3ccccc3c2)CC1 | 1% | / | / | 2% | / | /
Cc1ccc(-n2ncc3c(N(CCO)Cc4ccccc4)ncnc32)cc1 | -17% | / | -10%[10.9 µM] | ? | / | -2%
CCCn1c(=O)c2ccccc2n2c(SCCOc3ccc(OC)cc3)nnc12 | 7% | ? | 0% | 2% | ? | -3%
Cc1nc2c(C(=O)NCc3ccco3)cnn2c(C)c1Cc1ccc(F)cc1Cl | -6% | 25µM* | -12% | -14% | ? | 1%
Clc1cccc(N2CCN(c3ncnc4c3nc3n4CCCCC3)CC2)c1 | ? | / | -22%[10.9 µM] | 13µM* | / | ?
Fc1ccc(C2=CC(c3ccc(F)cc3)n3c(nc4ccccc43)N2)cc1 (stereo not drawn) | 10µM* | / | -21%[10.9 µM] | 13µM* | / | ?
Nc1nc2c(nc(Br)n2C2OC(CO)C(O)C2O)c(=O)[nH]1 (stereo not drawn) | 1% | / | 5% | -1% | / | /
CCOc1ccccc1NC(=O)c1ccccc1-c1nc(-c2ccccc2)no1 | 4% | 16µM* | -21% | -11% | ? | 1%
CC(=O)Nc1ccc(NC(=O)c2cc(-c3ccc4c(c3)OCCO4)on2)cc1 | ? | / | -12%[10.9 µM] | 1.6µM* | / | 0%
CCc1ccc(S(=O)(=O)Nc2cccc(-c3ccc(N4CCCCC4)nn3)c2)s1 | 13µM* | / | -15%[10.9 µM] | 16µM* | / | -2%
